# Measured values reported in PMC7862700, “An all-to-all approach to the identification of sequence-specific readers for epigenetic DNA modifications on cytosine”.
# Tests used:
# Test in all cases: DAPPL (digital affinity profiling via proximity ligation, sequencing); 10 mM Tris-HCl pH 7.5, 50 mM NaCl, 1 mM DTT, 4% glycerol, room temperature, 30 min; GST-TFs on glutathione beads, 16-mer random dsDNA library, 0.1% formaldehyde crosslink after washing; high values mean tight binding
# FEV = target: T1, FEV (Homo sapiens, UniProt Q99581 1-238); conditions: protein: recombinant; tags: N-terminal GST; dsDNA, one strand shown
# T1 sequence: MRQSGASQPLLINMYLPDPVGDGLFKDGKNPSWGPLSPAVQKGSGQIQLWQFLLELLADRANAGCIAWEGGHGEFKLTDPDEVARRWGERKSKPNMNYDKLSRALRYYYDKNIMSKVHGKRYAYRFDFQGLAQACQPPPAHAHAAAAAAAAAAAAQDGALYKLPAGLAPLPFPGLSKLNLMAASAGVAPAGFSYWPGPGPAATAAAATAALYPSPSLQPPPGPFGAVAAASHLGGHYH
# In short: (§1)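 Human transcription factors were made in yeast as GST fusions, captured on glutathione beads and barcoded with DNA. With a tag-only sample included, the pool was incubated with 200 nmole of a random double-stranded 16-mer DNA library in Tris/NaCl/DTT/glycerol buffer at room temperature for 30 min, then crosslinked with 0.1% formaldehyde after washing, ligated by proximity, amplified and sequenced. For binding signal, each hexamer's read frequency for a factor is divided by its frequency for the tag-only sample.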
# ETV5 = ETV5 (Homo sapiens, UniProt P41161 1-510); conditions: protein: recombinant; tags: N-terminal GST; dsDNA, one strand shown
# In short: as §1
# HSF1 = HSF1 (Homo sapiens, UniProt Q00613 1-529); conditions: protein: recombinant; tags: N-terminal GST; chain copies: 3; dsDNA, one strand shown
# In short: as §1
# SPIC = target: T2, SPIC (Homo sapiens, UniProt Q8N5J4 1-248); conditions: protein: recombinant; tags: N-terminal GST; dsDNA, one strand shown
# T2 sequence: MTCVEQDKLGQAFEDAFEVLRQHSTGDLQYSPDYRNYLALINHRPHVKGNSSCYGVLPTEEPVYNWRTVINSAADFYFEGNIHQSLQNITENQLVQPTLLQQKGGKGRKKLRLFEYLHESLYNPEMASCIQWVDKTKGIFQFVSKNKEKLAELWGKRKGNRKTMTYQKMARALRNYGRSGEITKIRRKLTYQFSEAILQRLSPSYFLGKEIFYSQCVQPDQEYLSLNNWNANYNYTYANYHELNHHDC
# In short: as §1
# ELF4 = ELF4 (Homo sapiens, UniProt Q99607 1-663); conditions: protein: recombinant; tags: N-terminal GST; dsDNA, one strand shown
# In short: as §1
# ELK4 = target: T3, ELK4 (Homo sapiens, UniProt P28324-2 1-405); conditions: protein: recombinant; tags: N-terminal GST; dsDNA, one strand shown
# T3 sequence: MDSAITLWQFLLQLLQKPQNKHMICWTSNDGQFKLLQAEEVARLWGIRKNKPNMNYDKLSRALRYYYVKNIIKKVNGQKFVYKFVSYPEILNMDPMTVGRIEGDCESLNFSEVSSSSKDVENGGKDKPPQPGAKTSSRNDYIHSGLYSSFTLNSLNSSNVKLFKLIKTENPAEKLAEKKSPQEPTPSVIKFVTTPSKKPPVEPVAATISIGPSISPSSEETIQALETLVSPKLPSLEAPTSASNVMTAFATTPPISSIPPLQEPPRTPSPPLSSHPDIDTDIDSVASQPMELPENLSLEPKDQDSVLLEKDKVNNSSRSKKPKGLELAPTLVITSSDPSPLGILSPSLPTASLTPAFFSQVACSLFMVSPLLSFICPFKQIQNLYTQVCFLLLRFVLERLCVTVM
# In short: as §1
# ETV2 = target: T4, ETV2 (Homo sapiens, UniProt O00321 1-342); conditions: protein: recombinant; tags: N-terminal GST; dsDNA, one strand shown
# T4 sequence: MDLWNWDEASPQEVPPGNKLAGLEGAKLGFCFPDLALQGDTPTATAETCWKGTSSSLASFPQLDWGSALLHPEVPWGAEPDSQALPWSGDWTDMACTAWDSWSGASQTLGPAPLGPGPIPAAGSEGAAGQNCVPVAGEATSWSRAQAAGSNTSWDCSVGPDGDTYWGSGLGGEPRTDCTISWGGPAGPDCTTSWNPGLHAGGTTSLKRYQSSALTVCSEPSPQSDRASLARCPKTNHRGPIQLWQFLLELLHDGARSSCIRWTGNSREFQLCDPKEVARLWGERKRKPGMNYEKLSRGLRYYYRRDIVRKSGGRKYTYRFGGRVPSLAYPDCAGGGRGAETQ
# In short: as §1
# ELF3 = target: T5, ELF3 (Homo sapiens, UniProt P78545 1-371); conditions: protein: recombinant; tags: N-terminal GST; dsDNA, one strand shown
# T5 sequence: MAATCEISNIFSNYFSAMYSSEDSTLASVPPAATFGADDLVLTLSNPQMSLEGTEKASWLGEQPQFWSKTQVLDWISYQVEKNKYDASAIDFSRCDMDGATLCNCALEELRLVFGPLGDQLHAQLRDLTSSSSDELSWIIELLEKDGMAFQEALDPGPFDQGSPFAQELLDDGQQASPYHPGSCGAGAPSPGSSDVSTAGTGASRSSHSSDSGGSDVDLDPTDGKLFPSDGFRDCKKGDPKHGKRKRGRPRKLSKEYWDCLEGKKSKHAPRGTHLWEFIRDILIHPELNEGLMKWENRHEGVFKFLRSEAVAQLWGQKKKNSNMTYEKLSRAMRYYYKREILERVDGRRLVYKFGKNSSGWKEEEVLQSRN
# In short: as §1
# CRX = CRX (Homo sapiens, UniProt O43186 1-299); conditions: protein: recombinant; tags: N-terminal GST; dsDNA, one strand shown
# In short: as §1
# ETV1 = ETV1 (Homo sapiens, UniProt P50549 1-477); conditions: protein: recombinant; tags: N-terminal GST; dsDNA, one strand shown
# In short: as §1
# ERF = target: T6, ERF (Homo sapiens, UniProt P50548 1-548); conditions: protein: recombinant; tags: N-terminal GST; dsDNA, one strand shown
# T6 sequence: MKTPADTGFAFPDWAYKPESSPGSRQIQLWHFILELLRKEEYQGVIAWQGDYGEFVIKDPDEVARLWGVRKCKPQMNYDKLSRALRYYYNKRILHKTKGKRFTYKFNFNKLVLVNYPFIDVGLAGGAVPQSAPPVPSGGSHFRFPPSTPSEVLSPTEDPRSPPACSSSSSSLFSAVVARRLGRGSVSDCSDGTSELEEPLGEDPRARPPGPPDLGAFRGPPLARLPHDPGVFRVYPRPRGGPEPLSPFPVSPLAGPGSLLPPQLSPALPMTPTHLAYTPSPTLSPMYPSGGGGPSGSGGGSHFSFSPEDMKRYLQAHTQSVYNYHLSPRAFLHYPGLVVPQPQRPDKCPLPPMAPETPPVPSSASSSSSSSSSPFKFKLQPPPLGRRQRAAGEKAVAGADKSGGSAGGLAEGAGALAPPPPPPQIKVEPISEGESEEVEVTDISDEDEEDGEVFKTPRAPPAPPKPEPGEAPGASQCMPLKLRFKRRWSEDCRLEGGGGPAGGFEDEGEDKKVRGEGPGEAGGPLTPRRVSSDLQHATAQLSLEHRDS
# In short: as §1
# ETV3L = target: T7, ETV3L (Homo sapiens, UniProt Q6ZN32 1-361); conditions: protein: recombinant; tags: N-terminal GST; dsDNA, one strand shown
# T7 sequence: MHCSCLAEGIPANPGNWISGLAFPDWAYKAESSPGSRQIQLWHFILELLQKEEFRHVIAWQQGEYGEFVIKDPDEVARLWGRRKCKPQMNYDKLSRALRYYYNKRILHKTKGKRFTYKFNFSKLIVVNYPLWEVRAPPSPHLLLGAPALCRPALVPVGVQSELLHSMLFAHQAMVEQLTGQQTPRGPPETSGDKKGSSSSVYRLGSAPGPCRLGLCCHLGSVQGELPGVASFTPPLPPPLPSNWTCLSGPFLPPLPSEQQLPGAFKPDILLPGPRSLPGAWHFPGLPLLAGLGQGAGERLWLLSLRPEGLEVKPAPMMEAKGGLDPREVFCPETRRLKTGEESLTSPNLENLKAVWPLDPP
# In short: as §1
# ETS2 = target: T8, ETS2 (Homo sapiens, UniProt P15036 1-469); conditions: protein: recombinant; tags: N-terminal GST; dsDNA, one strand shown
# T8 sequence: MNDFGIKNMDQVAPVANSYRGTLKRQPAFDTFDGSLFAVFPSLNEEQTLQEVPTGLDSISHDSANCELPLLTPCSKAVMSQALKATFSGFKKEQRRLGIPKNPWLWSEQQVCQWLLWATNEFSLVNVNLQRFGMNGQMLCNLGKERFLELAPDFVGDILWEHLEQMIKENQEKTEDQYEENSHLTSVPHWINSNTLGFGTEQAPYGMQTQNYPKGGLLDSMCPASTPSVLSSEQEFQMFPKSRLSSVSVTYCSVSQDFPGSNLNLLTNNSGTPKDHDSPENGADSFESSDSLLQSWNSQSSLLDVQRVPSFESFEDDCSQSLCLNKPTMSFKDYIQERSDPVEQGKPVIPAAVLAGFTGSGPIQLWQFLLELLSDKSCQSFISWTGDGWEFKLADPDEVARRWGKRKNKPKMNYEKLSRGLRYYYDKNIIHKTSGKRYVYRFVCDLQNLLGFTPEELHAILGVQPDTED
# In short: as §1
# SPDEF = target: T9, SPDEF (Homo sapiens, UniProt O95238 1-335); conditions: protein: recombinant; tags: N-terminal GST; dsDNA, one strand shown
# T9 sequence: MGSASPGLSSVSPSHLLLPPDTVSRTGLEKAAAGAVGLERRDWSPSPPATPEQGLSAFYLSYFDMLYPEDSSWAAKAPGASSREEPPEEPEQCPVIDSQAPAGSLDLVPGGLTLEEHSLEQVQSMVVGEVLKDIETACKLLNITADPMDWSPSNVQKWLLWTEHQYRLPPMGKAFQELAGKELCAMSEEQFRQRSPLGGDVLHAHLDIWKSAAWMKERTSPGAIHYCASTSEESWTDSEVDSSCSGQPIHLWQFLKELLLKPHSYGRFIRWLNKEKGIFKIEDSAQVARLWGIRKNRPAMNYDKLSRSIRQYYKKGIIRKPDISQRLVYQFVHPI
# In short: as §1
# ETV7 = target: T10, ETV7 (Homo sapiens, UniProt Q9Y603 1-341); conditions: protein: recombinant; tags: N-terminal GST; dsDNA, one strand shown
# T10 sequence: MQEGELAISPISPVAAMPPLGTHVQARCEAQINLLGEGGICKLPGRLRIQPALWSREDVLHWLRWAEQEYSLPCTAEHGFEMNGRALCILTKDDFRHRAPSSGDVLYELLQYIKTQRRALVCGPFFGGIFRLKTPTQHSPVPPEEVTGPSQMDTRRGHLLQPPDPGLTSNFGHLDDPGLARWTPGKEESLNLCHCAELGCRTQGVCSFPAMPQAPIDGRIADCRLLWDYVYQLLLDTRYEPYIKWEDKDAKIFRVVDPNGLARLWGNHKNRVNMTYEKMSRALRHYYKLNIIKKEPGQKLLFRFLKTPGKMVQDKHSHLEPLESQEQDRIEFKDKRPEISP
# In short: as §1
# ELF5 = target: T11, ELF5 (Homo sapiens, UniProt Q9UKW6-2 1-255); conditions: protein: recombinant; tags: N-terminal GST; dsDNA, one strand shown
# T11 sequence: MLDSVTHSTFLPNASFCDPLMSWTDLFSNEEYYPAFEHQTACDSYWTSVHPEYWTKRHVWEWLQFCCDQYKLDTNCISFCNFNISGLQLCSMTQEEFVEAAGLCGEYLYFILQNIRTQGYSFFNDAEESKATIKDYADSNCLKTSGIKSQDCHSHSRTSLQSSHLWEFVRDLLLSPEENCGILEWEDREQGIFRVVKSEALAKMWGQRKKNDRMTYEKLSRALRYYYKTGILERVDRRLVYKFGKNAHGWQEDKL
# In short: as §1
# ETV3 = target: T12, ETV3 (Homo sapiens, UniProt P41162-2 1-143); conditions: protein: recombinant; tags: N-terminal GST; dsDNA, one strand shown
# T12 sequence: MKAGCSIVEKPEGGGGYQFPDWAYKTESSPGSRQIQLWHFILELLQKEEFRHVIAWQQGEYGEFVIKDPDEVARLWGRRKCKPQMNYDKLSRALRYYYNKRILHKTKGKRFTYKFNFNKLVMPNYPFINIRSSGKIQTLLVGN
# In short: as §1
# ETV6 = ETV6 (Homo sapiens, UniProt P41212 1-452); conditions: protein: recombinant; tags: N-terminal GST; dsDNA, one strand shown
# In short: as §1
# Chain of ETV5 (P41161 whole entry): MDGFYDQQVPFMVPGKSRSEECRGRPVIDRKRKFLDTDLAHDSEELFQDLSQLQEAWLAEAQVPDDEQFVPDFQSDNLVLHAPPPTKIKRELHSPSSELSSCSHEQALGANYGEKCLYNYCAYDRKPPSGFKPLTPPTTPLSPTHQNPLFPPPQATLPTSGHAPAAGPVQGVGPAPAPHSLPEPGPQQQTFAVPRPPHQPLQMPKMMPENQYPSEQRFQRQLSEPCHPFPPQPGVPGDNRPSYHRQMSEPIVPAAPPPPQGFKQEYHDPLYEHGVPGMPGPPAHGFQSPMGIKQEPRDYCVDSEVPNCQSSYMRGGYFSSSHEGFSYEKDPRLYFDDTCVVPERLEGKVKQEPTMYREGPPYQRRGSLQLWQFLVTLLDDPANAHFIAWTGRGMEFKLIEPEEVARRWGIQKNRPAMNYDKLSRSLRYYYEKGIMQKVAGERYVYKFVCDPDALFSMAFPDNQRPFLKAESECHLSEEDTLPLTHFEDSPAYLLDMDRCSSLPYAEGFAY
# Chain of ETV6 (P41212 whole entry): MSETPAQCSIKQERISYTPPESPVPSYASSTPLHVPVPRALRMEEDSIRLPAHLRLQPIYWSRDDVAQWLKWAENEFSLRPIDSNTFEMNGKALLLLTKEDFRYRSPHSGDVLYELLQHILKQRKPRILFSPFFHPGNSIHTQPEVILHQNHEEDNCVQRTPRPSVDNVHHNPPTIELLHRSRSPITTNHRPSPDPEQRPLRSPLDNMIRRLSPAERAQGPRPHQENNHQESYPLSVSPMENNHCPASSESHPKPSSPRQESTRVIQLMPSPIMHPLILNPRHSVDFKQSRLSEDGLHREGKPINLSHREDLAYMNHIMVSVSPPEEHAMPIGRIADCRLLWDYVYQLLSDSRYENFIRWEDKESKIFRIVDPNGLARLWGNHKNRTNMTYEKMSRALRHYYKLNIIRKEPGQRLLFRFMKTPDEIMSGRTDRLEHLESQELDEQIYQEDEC
# Chain of ELF4 (Q99607 whole entry): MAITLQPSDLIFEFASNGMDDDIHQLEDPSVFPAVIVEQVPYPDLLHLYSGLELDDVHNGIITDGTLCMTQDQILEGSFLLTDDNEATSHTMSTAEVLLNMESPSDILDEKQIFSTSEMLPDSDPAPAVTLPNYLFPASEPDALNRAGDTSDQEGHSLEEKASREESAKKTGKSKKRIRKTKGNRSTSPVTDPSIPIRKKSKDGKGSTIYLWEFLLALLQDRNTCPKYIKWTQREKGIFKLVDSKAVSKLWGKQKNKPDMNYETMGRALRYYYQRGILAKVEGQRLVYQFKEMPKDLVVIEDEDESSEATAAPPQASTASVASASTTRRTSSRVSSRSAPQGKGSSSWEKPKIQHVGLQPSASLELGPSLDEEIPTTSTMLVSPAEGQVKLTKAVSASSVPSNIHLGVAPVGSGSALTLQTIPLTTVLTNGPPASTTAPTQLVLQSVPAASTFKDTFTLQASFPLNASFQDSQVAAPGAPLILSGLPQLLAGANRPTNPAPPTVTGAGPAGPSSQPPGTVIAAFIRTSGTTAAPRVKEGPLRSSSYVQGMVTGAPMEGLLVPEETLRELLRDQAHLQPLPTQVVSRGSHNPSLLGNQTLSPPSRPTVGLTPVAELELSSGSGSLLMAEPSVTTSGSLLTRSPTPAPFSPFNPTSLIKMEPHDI
# Chain of HSF1 (Q00613 whole entry): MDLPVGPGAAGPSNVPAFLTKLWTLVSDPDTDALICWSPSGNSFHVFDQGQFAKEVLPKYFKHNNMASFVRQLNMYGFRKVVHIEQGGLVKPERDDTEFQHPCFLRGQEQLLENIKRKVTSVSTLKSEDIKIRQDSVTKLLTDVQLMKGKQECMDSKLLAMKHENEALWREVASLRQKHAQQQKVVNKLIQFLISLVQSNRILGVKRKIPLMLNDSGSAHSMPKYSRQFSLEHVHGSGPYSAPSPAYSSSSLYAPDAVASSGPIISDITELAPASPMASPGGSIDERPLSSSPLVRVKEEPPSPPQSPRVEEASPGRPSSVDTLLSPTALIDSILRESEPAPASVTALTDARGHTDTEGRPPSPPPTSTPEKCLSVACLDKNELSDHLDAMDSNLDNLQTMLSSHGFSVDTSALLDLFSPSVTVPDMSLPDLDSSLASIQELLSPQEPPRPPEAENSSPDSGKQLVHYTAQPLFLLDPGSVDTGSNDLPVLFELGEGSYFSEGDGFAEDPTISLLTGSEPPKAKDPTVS
# Chain of CRX (O43186 whole entry): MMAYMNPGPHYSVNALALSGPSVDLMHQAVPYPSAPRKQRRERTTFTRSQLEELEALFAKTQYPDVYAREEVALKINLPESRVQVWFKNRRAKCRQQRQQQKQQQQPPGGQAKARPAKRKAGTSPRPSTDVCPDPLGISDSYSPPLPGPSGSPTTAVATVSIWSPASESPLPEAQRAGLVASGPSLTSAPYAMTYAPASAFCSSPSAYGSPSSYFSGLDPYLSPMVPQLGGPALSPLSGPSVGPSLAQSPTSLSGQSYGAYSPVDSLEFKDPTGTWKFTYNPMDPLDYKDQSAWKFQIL
# Chain of ETV1 (P50549 whole entry): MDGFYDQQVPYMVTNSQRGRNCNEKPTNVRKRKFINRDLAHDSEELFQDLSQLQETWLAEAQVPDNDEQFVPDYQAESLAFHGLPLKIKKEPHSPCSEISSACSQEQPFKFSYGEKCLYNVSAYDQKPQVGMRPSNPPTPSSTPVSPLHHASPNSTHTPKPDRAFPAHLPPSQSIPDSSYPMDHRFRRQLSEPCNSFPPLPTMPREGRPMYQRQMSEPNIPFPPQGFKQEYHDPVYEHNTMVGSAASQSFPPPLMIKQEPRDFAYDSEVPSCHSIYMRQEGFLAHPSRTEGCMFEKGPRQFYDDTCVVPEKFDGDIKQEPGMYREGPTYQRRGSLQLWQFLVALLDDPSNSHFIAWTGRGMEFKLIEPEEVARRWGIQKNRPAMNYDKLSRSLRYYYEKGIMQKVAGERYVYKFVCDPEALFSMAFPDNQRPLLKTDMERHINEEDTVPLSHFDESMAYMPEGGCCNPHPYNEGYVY
sequence,measurement,setting,value
CTATAT,binding signal,FEV,"1.44 fold enrichment (6-mer frequency, TF over GST control)"
same,binding signal,ETV5,"1.41 fold enrichment (6-mer frequency, TF over GST control)"
same,binding signal,HSF1,"1.23 fold enrichment (6-mer frequency, TF over GST control)"
same,binding signal,SPIC,"1.47 fold enrichment (6-mer frequency, TF over GST control)"
same,binding signal,ELF4,"1.41 fold enrichment (6-mer frequency, TF over GST control)"
same,binding signal,ELK4,"1.71 fold enrichment (6-mer frequency, TF over GST control)"
same,binding signal,ETV2,"1.22 fold enrichment (6-mer frequency, TF over GST control)"
same,binding signal,ELF3,"1.33 fold enrichment (6-mer frequency, TF over GST control)"
same,binding signal,CRX,"1.3 fold enrichment (6-mer frequency, TF over GST control)"
same,binding signal,ETV1,"1.39 fold enrichment (6-mer frequency, TF over GST control)"
same,binding signal,ERF,"1.48 fold enrichment (6-mer frequency, TF over GST control)"
same,binding signal,ETV3L,"1.4 fold enrichment (6-mer frequency, TF over GST control)"
same,binding signal,ETS2,"1.54 fold enrichment (6-mer frequency, TF over GST control)"
same,binding signal,SPDEF,"1.51 fold enrichment (6-mer frequency, TF over GST control)"
same,binding signal,ETV7,"1.41 fold enrichment (6-mer frequency, TF over GST control)"
same,binding signal,ELF5,"1.4 fold enrichment (6-mer frequency, TF over GST control)"
same,binding signal,ETV3,"1.5 fold enrichment (6-mer frequency, TF over GST control)"
same,binding signal,ETV6,"1.43 fold enrichment (6-mer frequency, TF over GST control)"
